# Experimental data published in the supplement of paper PMC8728848.
# About 410 targets per protein were measured; listed, in parts, are those with the strongest signals and a random draw of the rest.
# Columns and labels:
# Assay in all cases: glycan array binding signal (z-score within array); higher = stronger binding
# Details in all cases: glycan notation: IUPAC condensed, linker removed
# [1] = biological target: Fuc(a1-2)Gal(b1-3)GlcNAc(b1-2)Man(a1-3)[Fuc(a1-2)Gal(b1-3)GlcNAc(b1-2)Man(a1-6)]Man(b1-4)GlcNAc(b1-4)GlcNAc
# Outline: (§1)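 Glycan array binding is given as a within-array Z-score, which can be read as non-binding when negative. The arrays, 3228 of them, came from the Consortium for Functional Glycomics database and were retained only where the protein sequence was available. Z-scores were averaged across arrays of the same protein sequence at different concentrations or buffers and across linkers.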
# [2] = biological target: Fuc(a1-2)Gal(b1-3)GlcNAc(b1-3)Gal(b1-4)Glc
# Outline: as §1
# [3] = biological target: Fuc(a1-2)Gal(b1-3)GlcNAc(b1-3)[Fuc(a1-3)[Gal(b1-4)]GlcNAc(b1-6)]Gal(b1-4)Glc
# Outline: as §1
# [4] = biological target: Fuc(a1-2)Gal(b1-3)[Fuc(a1-4)]GlcNAc(b1-2)Man(a1-3)[Fuc(a1-2)Gal(b1-3)[Fuc(a1-4)]GlcNAc(b1-2)Man(a1-6)]Man(b1-4)GlcNAc(b1-4)GlcNAc
# Outline: as §1
# [5] = biological target: Fuc(a1-2)Gal(b1-4)Glc
# Outline: as §1
# [6] = biological target: Fuc(a1-2)Gal(b1-4)GlcNAc(b1-2)[Fuc(a1-2)Gal(b1-4)GlcNAc(b1-4)]Man(a1-3)[Fuc(a1-2)Gal(b1-4)GlcNAc(b1-2)Man(a1-6)]Man(b1-4)GlcNAc(b1-4)GlcNAc
# Outline: as §1
# [7] = biological target: Fuc(a1-2)Gal(b1-4)[Fuc(a1-3)]GlcNAc(b1-3)GalNAc
# Outline: as §1
# [8] = biological target: Fuc(a1-2)[Gal(a1-3)]Gal(b1-3)GlcNAc
# Outline: as §1
# [9] = biological target: Fuc(a1-2)[Gal(a1-3)]Gal(b1-4)GlcNAc
# Outline: as §1
# [10] = biological target: Fuc(a1-2)[GalNAc(a1-3)]Gal(b1-3)GlcNAc(b1-2)Man(a1-3)[Fuc(a1-2)[GalNAc(a1-3)]Gal(b1-3)GlcNAc(b1-2)Man(a1-6)]Man(b1-4)GlcNAc(b1-4)[Fuc(a1-6)]GlcNAc
# Outline: as §1
# [11] = biological target: Fuc(a1-2)[GalNAc(a1-3)]Gal(b1-4)GlcNAc
# Outline: as §1
# [12] = biological target: Fuc(a1-2)[GalNAc(a1-3)]Gal(b1-4)GlcNAc(b1-2)Man(a1-3)[Fuc(a1-2)[GalNAc(a1-3)]Gal(b1-4)GlcNAc(b1-2)Man(a1-6)]Man(b1-4)GlcNAc(b1-4)GlcNAc
# Outline: as §1
# [13] = biological target: Fuc(a1-3)[Gal3S(b1-4)]GlcNAc6S
# Outline: as §1
# [14] = biological target: Gal(a1-3)Fuc(a1-2)Gal(b1-4)GlcNAc(b1-3)[Gal(a1-3)Fuc(a1-2)Gal(b1-4)GlcNAc(b1-6)]GalNAc
# Outline: as §1
# [15] = biological target: Gal(a1-3)Gal(b1-4)GlcNAc
# Outline: as §1
# [16] = biological target: Gal(a1-3)[Gal(a1-4)]Gal(b1-4)GlcNAc
# Outline: as §1
# [17] = biological target: Gal(a1-4)Gal(b1-4)Glc
# Outline: as §1
# [18] = biological target: Gal(a1-4)Gal(b1-4)GlcNAc
# Outline: as §1
# [19] = biological target: Gal(a1-4)Gal(b1-4)GlcNAc(b1-3)Gal(b1-4)Glc
# Outline: as §1
# [20] = biological target: Gal(b1-3)GlcNAc(b1-2)[Gal(b1-3)GlcNAc(b1-6)]Man(a1-6)[Gal(b1-3)GlcNAc(b1-2)Man(a1-3)]Man(b1-4)GlcNAc(b1-4)GlcNAc
# Outline: as §1
# [21] = biological target: Gal(b1-3)GlcNAc(b1-3)Gal(b1-4)GlcNAc
# Outline: as §1
# [22] = biological target: Gal(b1-4)Gal
# Outline: as §1
# [23] = biological target: Gal(b1-4)Glc6S
# Outline: as §1
# [24] = biological target: Gal(b1-4)GlcNAc(b1-3)Gal(b1-4)GlcNAc
# Outline: as §1
# [25] = biological target: Gal(b1-6)Gal
# Outline: as §1
# [26] = biological target: Gal3S(b1-4)[Fuc(a1-3)]Glc6S
# Outline: as §1
# [27] = biological target: Gal4S(b1-4)GlcNAc
# Outline: as §1
# [28] = biological target: Gal6S(b1-4)Glc
# Outline: as §1
# [29] = biological target: GalNAc(b1-3)Gal
# Outline: as §1
# [30] = biological target: GalNAc(b1-4)Gal(b1-4)Glc
# Outline: as §1
# [31] = biological target: Glc(b1-4)Glc
# Outline: as §1
# [32] = biological target: Glc(b1-6)Glc
# Outline: as §1
# [33] = biological target: GlcNAc(a1-6)Gal(b1-4)GlcNAc
# Outline: as §1
# [34] = biological target: GlcNAc(b1-2)[GlcNAc(b1-4)]Man(a1-3)[GlcNAc(b1-4)][GlcNAc(b1-2)[GlcNAc(b1-6)]Man(a1-6)]Man(b1-4)GlcNAc(b1-4)GlcNAc
# Outline: as §1
# [35] = biological target: GlcNAc(b1-4)Gal(b1-4)GlcNAc
# Outline: as §1
# [36] = biological target: Man(a1-2)Man(a1-3)[Man(a1-2)Man(a1-6)]Man(a1-6)[Man(a1-2)Man(a1-2)Man(a1-3)]Man(b1-4)GlcNAc(b1-4)GlcNAc
# Outline: as §1
# [37] = biological target: Man(a1-3)[Man(a1-6)]Man(a1-6)[Man(a1-2)Man(a1-3)]Man(b1-4)GlcNAc(b1-4)GlcNAc
# Outline: as §1
# [38] = biological target: Neu5Ac(a2-3)Gal(b1-3)GalNAc(b1-3)Gal(a1-4)Gal(b1-4)Glc
# Outline: as §1
# [39] = biological target: Neu5Ac(a2-3)Gal(b1-3)GlcNAc(b1-3)GalNAc
# Outline: as §1
# [40] = biological target: Neu5Ac(a2-3)Gal(b1-4)GlcNAc(b1-6)[Neu5Ac(a2-3)Gal(b1-3)]GalNAc
# Outline: as §1
# [41] = biological target: Neu5Ac(a2-3)Gal(b1-4)[Fuc(a1-3)]GlcNAc(b1-3)Gal
# Outline: as §1
# [42] = biological target: Neu5Ac(a2-3)Gal(b1-4)[Fuc(a1-3)]GlcNAc(b1-3)GalNAc
# Outline: as §1
# [43] = biological target: Neu5Ac(a2-6)Gal(b1-4)GlcNAc(b1-2)Man(a1-3)[Neu5Ac(a2-6)Gal(b1-4)GlcNAc(b1-2)Man(a1-6)]Man(b1-4)GlcNAc(b1-4)GlcNAc
# Outline: as §1
# [44] = biological target: Neu5Ac(a2-6)Gal(b1-4)GlcNAc(b1-3)Gal(b1-4)GlcNAc(b1-3)Gal(b1-4)GlcNAc
# Outline: as §1
# [45] = biological target: Neu5Ac9Ac(a2-3)Gal(b1-4)GlcNAc
# Outline: as §1
binder,measurement,setting,value
"DCL-1 (Homo sapiens), Q8IX05 (protein) MLRAALPALLLPLLGLAAAAVADCPSSTWIQFQDSCYIFLQEAIKVESIEDVRNQCTDHGADMISIHNEEENAFILDTLKKQWKGPDDILLGMFYDTDDASFKWFDNSNMTFDKWTDQDDDEDLVDTCAFLHIKTGEWKKGNCEVSSVEGTLCKTAIPYKRKYLSDNHILISALVIASTVILTVLGAIIWFLYKKHSDSRFTTVFSTAPQSPYNEDCVLVVGEENEYPVQFD",glycan array binding signal (z-score),[1],0.687
same,glycan array binding signal (z-score),[2],-0.715
same,glycan array binding signal (z-score),[3],0.156
same,glycan array binding signal (z-score),[4],-0.488
same,glycan array binding signal (z-score),[5],0.028
same,glycan array binding signal (z-score),[6],-0.471
same,glycan array binding signal (z-score),[7],1.87
same,glycan array binding signal (z-score),[8],3.01
same,glycan array binding signal (z-score),[9],-0.77
same,glycan array binding signal (z-score),[10],-0.151
same,glycan array binding signal (z-score),[11],-0.734
same,glycan array binding signal (z-score),[12],0.221
same,glycan array binding signal (z-score),[13],-0.491
same,glycan array binding signal (z-score),[14],0.69
same,glycan array binding signal (z-score),[15],0.709
same,glycan array binding signal (z-score),[16],-0.245
same,glycan array binding signal (z-score),[17],-0.289
same,glycan array binding signal (z-score),[18],0.053
same,glycan array binding signal (z-score),[19],-0.496
same,glycan array binding signal (z-score),[20],2.22
same,glycan array binding signal (z-score),[21],-0.606
same,glycan array binding signal (z-score),[22],-0.028
same,glycan array binding signal (z-score),[23],0.595
same,glycan array binding signal (z-score),[24],2.35
same,glycan array binding signal (z-score),[25],-0.915
same,glycan array binding signal (z-score),[26],0.532
same,glycan array binding signal (z-score),[27],-0.14
same,glycan array binding signal (z-score),[28],0.156
same,glycan array binding signal (z-score),[29],-0.083
same,glycan array binding signal (z-score),[30],-0.041
same,glycan array binding signal (z-score),[31],-0.786
same,glycan array binding signal (z-score),[32],-0.407
same,glycan array binding signal (z-score),[33],6.83
same,glycan array binding signal (z-score),[34],0.126
same,glycan array binding signal (z-score),[35],-0.427
same,glycan array binding signal (z-score),[36],2.43
same,glycan array binding signal (z-score),[37],10.6
same,glycan array binding signal (z-score),[38],3.04
same,glycan array binding signal (z-score),[39],-0.021
same,glycan array binding signal (z-score),[40],0.223
same,glycan array binding signal (z-score),[41],0.066
same,glycan array binding signal (z-score),[42],5.12
same,glycan array binding signal (z-score),[43],0.079
same,glycan array binding signal (z-score),[44],-1.67
same,glycan array binding signal (z-score),[45],2.38
